According to PubChem BioAssay (NCATS):
Several values for one entry are separate records, joined by “and”; a condition that tells them apart may be missing. Equal values may be shown once. Results filed as inconclusive are left out. The source holds several records for some structures; these can differ, active in one and inactive in another. Activity calls are given as the source filed them. Unless noted, the call rests on the fitted dose curve; in most records, active means well fitted curve in the direction sought with a large enough effect; inconclusive means small, poorly fitted or top-dose-only effect, or another doubt; inactive means no such curve, though single readings can be large; an effect the other way counts as inactive or inconclusive.

Experiments:
[1] = biological target: Cytochrome P450 1A2 (Homo sapiens) (UniProt P05177); assay: p450-cyp1a2 (AID 410; calls by dose curve; further: potency means the concentration at half of the fitted maximal effect;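 on activity change, negative = inhibition: -100% = full effect of reference inhibitor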); conditions: recombinant CYP1A2, luciferin-ME demethylation, luminescence; series mostly up to 57 µM
How it was run: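 20nM CYP1A2, 100uM Luciferin-ME (=Km), 100mM KPO4; cpd 10 min RT; +NADPH regen, 60 min RT; stop/detect 20 min; luminescence. Normalized to furafylline 57 uM = full inhibition.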

[2] = biological target: Glucocorticoid receptor (Homo sapiens) (UniProt P04150); assay: GR-GFP Redistribution (AID 450;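 active means compounds whose dose series gives a full or clear partial fitted curve of increased nuclear translocation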; further: potency means the concentration at half of the fitted maximal effect); conditions: U2OS GR-GFP nuclear translocation, laser cytometry, 2 h
[3] = qHTS Assay for Lipid Storage Modulators (AID 1519; calls by dose curve); conditions: Drosophila S3 cells, BODIPY lipid droplet/cell ratio, laser cytometry, cells loaded with oleic acid
How it was run: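 Cells seeded at 5,000 per well were treated with compounds over a concentration series and loaded with oleic acid (400 uM, as added). Lipid droplet fluorescence (488 nm excitation, 500-530 nm channel) was read by laser-scanning cytometry and normalized to 20 uM Triacsin C.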

[4] = biological target: DNA dC->dU-editing enzyme APOBEC-3G (Homo sapiens) (UniProt Q9HC16); assay: qHTS for inhibitors of Vif-A3G interactions: Validation (AID 588379); conditions: Vif-A3G protein interaction assay; series mostly up to 46.1 µM; further: 0% is about no effect
How it was run: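 Yellow fluorescence (Ex 488, Em 500-530) of Vif-coexpressing HeLa A3G-eYFP cells, scanned by Acumen cytometer, reports blocked A3G degradation. Cells plated at 700/well overnight at 37 deg C before compound addition, then a further overnight compound incubation at 37 deg C.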

[5] = system: Zika virus NS2B-NS3 protease; assay: Primary screen GU AMC qHTS for Zika virus inhibitors (AID 1347154); conditions: Zika NS2B-NS3 unlinked protease, AMC fluorogenic substrate; series mostly up to 54.1 µM;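 further: 0% = no-inhibitor control and -100% = no-enzyme control; nearly all actives have a fitted effect of over 70% in size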
How it was run: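 Unlinked Zika NS2B hydrophilic domain/NS3 protease domain noncovalent complex (25 nM final) in 10 mM Tris-HCl pH 8.0, 0.01% Tween 20, with AMC peptide substrate. Fluorescence (ex 340, em 450 nm) change over 15 min, room temperature; percent inhibition fitted to 4-parameter Hill equation.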

[6] = Primary qHTS for small molecule stabilizers of the endoplasmic reticulum resident proteome: Secreted ER Calcium Modulated Protein (SERCaMP) assay (AID 1508630); conditions: SH-SY5Y GLuc-SERCaMP (Gaussia luciferase released on ER calcium loss) secretion, thapsigargin, luminescence; series mostly up to 38.4 µM; further: on the % scale 0 is the no-effect control and ±100 the full control effect
How it was run: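 The SH-SY5Y reporter protocol was run at 3 concentrations up to 38.3 uM (primary) or 11 concentrations (follow-up): 16 h compound, 100 nM thapsigargin for 4 h, then extracellular luciferase luminescence.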

[7] = AP1 Signaling Pathway (AID 357; active means well fitted curve in either direction with a large enough effect, not every such curve was filed as active;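 further: ME-180 reporter cells stimulated with EGF at its EC50 level; on the % scale 0 is the no-effect control and ±100 the full control effect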); conditions: ME-180 (cervical carcinoma) AP-1-bla reporter, EGF-induced, beta-lactamase ratio, 5 h; series mostly up to 38 µM
How it was run: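 Read-out was the 460nm/530nm emission ratio (excitation 405nm) after CCF4 loading for 2.5 hours at room temperature. Cells carried an AP-1-driven beta-lactamase reporter, were stimulated with EC50 EGF plus compound for 5 hours, and AC50 values came from titrations.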

[8] = NFAT Signaling Pathway (AID 444; active means well fitted curve in either direction with a large enough effect, not every such curve was filed as active;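 further: carbachol stimulus at about its EC50 of 1 µM final; on the % scale 0 is the no-effect control and ±100 the full control effect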); conditions: Jurkat NFAT-bla M1, carbachol, beta-lactamase ratio, 5 h
How it was run: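 Jurkat cells carrying an NFAT-driven β-lactamase reporter and co-transfected muscarinic M1 receptor were treated with compound plus carbachol (1 uM final, an EC50 level) for 5 h at 37 °C. CCF4 loading followed for 1 h at RT; 460/530 nm ratio gave %activity.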

[9] = biological target: Mitogen-activated protein kinase 10 (Mus musculus) (UniProt Q61831); assay: JNK3 AlphaScreen Assay (AID 530; active means well fitted curve in either direction with a large enough effect, not every such curve was filed as active;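 further: kinase came from lysate of stimulated human HepG2 cells; signal reports phosphorylation of biotinylated GST-cJun 1-79 at Ser73 with 10 µM ATP; on the % scale 0 is the no-effect control and ±100 the full control effect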); conditions: JNK3 lysate, c-Jun phosphorylation; series mostly up to 57.1 µM
How it was run: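 Biotinylated GST-cJun(1-79) served as substrate for JNK3 in HepG2 lysates stimulated with IL-1beta and TNF-alpha. ATP was 10 uM final, pH 7.6. Ser73 phosphorylation was quantified by AlphaScreen (680 nm excitation).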

[10] = biological target: 3',5'-cyclic-AMP phosphodiesterase 4B (Homo sapiens) (UniProt Q07343); assay: qHTS Assay for Inhibitors of PDE-IV (AID 607; active means well fitted activation curve with a large enough effect in the main read-out, with a control signal flat, not every such curve was filed as active; further: % of control where 0% means no effect); conditions: HEK293 ACTOne CNG channel cells, membrane potential fluorescence; series mostly up to 22.9 µM
How it was run: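 Live HEK293 cells with a modified cyclic nucleotide-gated (CNG) channel report intracellular cAMP via membrane-potential dye fluorescence (ex 535/em 590 nm). Endogenous PDE-IV was targeted. Compounds were tested at up to 22.9 uM final; RO 20-1724 100 uM served as control.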

[11] = biological target: Cytochrome P450 2D6 (Homo sapiens) (UniProt P10635); assay: qHTS Assay for Inhibitors and Substrates of Cytochrome P450 2D6 (AID 891); conditions: recombinant CYP2D6, luciferin-ME EGE luminescence; series mostly up to 57.1 µM; further: nearly all actives have a fitted effect of over 60% in size; further: potency means the concentration at half of the fitted maximal effect
How it was run: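 Luminescent read-out of luciferin formed by 5 nM human CYP2D6 demethylating 30 uM Luciferin-ME EGE (Km level) over 60 min at room temperature after NADPH regeneration addition. Data normalized to full inhibition by 1.43 uM quinidine.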

[12] = biological target: Cytochrome P450 2C19 (Homo sapiens) (UniProt P33261); assay: qHTS Assay for Inhibitors and Substrates of Cytochrome P450 2C19 (AID 899); conditions: recombinant CYP2C19, luciferin-H EGE luminescence; series mostly up to 57.1 µM; further: nearly all actives have a fitted effect of over 60% in size; further: potency means the concentration at half of the fitted maximal effect
How it was run: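 In 50mM KPO4, the reaction held 5nM enzyme and KM-level (10uM) Luciferin-H EGE; it ran 60 min at 37C after NADPH regeneration and a 10 min compound preincubation. Luminescence values were scaled to 57uM ketoconazole as complete inhibition.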

[13] = biological target: Pyruvate kinase (Leishmania mexicana) (UniProt Q27686); assay: qHTS Validation Assay for Inhibitors of Leishmania Mexicana Pyruvate Kinase (AID 945);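 further: 0% = DMSO only neutral control wells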; conditions: purified L. mexicana pyruvate kinase, enzyme activity, E451W mutant enzyme; series mostly up to 57.5 µM
How it was run: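 An endpoint luciferase assay: 0.2 nM LmPYK E451W turns over 0.5 mM PEP with 0.1 mM ADP for 1 h at room temperature, pH 7.2, before PKLight addition. Values are normalized to DMSO-only wells.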

[14] = biological target: Pyruvate kinase PKM (Homo sapiens) (UniProt P14618); assay: qHTS Assay for Activators of Human Muscle Pyruvate Kinase (AID 954; active means well fitted curve in the direction sought with a large enough effect, not every such curve was filed as active;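 further: 0% = uninhibited enzyme and -100% = no enzyme or full thiadiazolimine inhibition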); conditions: purified human muscle pyruvate kinase, luciferase-coupled luminescence, 1 h; series mostly up to 57.5 µM
How it was run: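 Screening used highly purified human pyruvate kinase M2 under submaximal activity, with PEP at its Km and ADP below Km. After an hour at room temperature, ATP was read by luciferase luminescence.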

[15] = biological target: Alpha-galactosidase (Coffea arabica) (UniProt Q42656); assay: Counterscreen for Glucocerebrosidase Inhibitors: qHTS Assay for Coffee Bean alpha-Galactosidase at pH 4.5 (AID 957); conditions: purified coffee bean alpha-galactosidase, fluorogenic substrate; series mostly up to 76.9 µM;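 further: plate controls were enzyme alone for no effect and no enzyme for full effect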
How it was run: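 Fluorogenic read-out: 4-methylumbelliferone at Ex 365/Em 440 nm after NaOH/glycine stop (pH 10). Enzyme 2 nM, 4-MU-alpha-galactoside 80 uM, citrate buffer pH 4.5, 20 min RT; normalized to no-enzyme and enzyme controls.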

[16] = biological target: Alpha-galactosidase A (Homo sapiens) (UniProt P06280); assay: Counterscreen for Glucocerebrosidase Inhibitors: qHTS Assay for Human alpha-Galactosidase at pH 4.5 (AID 992); conditions: purified enzyme, fluorogenic substrate; series mostly up to 76.9 µM; further: 0% is about no effect
How it was run: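 Each compound is preincubated briefly with 2 nM enzyme before substrate addition (80 uM); plates then sit 20 min at ambient temperature, are quenched with 1M NaOH/1M glycine, and read fluorometrically.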

[17] = biological target: alpha-glucosidase (Oryza sativa, rice) (UniProt Q653V4); assay: Counterscreen for Glucocerebrosidase Inhibitors: qHTS Assay for Rice alpha-Glucosidase at pH 5.0 (AID 997); conditions: rice alpha-glucosidase enzyme activity; series mostly up to 76.9 µM;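 further: 0% = full activity with enzyme and -100% = basal without enzyme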
How it was run: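 Endpoint fluorogenic assay at pH 5.0: compounds (0.7 nM to 77 uM) titrated against 4 nM rice enzyme and 400 uM 4-MU-alpha-glucoside for 20 min at room temperature; NaOH/glycine stop, read ex 365/em 440 nm, Hill-fitted AC50.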

[18] = biological target: Alpha-galactosidase (Coffea arabica) (UniProt Q42656); assay: Counterscreen for Glucocerebrosidase Inhibitors: qHTS Assay for Coffee Bean alpha-Galactosidase at pH 5.9 (AID 998); conditions: coffee bean alpha-galactosidase enzyme assay; series mostly up to 76.9 µM;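 further: plate controls were uninhibited enzyme for no effect and no-enzyme basal signal for full effect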
How it was run: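 In 50 mM citric acid pH 5.9 with 0.005% Tween-20, coffee bean enzyme hydrolyses 80 uM 4-MU alpha-D-galactopyranoside over 20 min at RT. Activity is normalized to controls; AC50 comes from Hill-modelled concentration-response data.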

[19] = biological target: Glucocorticoid receptor (Homo sapiens) (UniProt P04150); assay: GR-EFC Redistribution (AID 451; calls by dose curve; further: potency means the concentration at half of the fitted maximal effect); conditions: CHO-K1 GR-EFC translocation, beta-gal luminescence, 2 h
How it was run: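 CHO-K1 cells stably expressing nuclear-localized β-gal enzyme acceptor and GR fused C-terminally to the enzyme donor fragment; ligand-driven nuclear translocation restores β-gal by complementation. Compounds titrated up to 46 uM final, 2 h at 37 °C; luminescence read.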

[20] = biological target: Ubiquitin carboxyl-terminal hydrolase 1 (Homo sapiens) (UniProt O94782); assay: Inhibitors of USP1/UAF1: Pilot qHTS (AID 504865); conditions: purified USP1/UAF1, Ub-rhodamine cleavage fluorescence; series mostly up to 114 µM;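 further: rhodamine fluorescence freed from ubiquitin-rhodamine substrate followed over time; top concentration of the series differs between compounds; on the % scale 0 is the no-effect control and ±100 the full control effect; nearly all actives have a fitted effect of over 35% in size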
How it was run: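 1nM USP1/UAF1 + cpd, 15 min RT; start w/ Ub-Rho 150nM final; kinetic FL 480/540 nm, 6 reads q60 s. Buffer 50mM HEPES pH 7.8, 0.5mM EDTA, 1mM TCEP, 0.01% Tween-20, 0.1 mg/ml BSA.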

Alpha-galactosidase (Coffea arabica), sequence (Q42656 whole entry, looked up): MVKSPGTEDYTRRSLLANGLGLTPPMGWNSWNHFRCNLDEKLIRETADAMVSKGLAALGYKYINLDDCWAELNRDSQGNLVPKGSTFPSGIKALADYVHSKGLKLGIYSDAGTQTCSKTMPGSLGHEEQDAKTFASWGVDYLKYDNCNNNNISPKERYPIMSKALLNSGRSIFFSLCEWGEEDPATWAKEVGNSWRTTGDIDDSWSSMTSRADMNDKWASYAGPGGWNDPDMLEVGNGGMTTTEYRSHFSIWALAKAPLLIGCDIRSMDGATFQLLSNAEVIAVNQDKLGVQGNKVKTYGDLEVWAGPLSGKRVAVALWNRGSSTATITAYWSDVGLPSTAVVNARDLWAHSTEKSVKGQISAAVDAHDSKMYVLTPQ
DNA dC->dU-editing enzyme APOBEC-3G (Homo sapiens), sequence (Q9HC16 whole entry, looked up): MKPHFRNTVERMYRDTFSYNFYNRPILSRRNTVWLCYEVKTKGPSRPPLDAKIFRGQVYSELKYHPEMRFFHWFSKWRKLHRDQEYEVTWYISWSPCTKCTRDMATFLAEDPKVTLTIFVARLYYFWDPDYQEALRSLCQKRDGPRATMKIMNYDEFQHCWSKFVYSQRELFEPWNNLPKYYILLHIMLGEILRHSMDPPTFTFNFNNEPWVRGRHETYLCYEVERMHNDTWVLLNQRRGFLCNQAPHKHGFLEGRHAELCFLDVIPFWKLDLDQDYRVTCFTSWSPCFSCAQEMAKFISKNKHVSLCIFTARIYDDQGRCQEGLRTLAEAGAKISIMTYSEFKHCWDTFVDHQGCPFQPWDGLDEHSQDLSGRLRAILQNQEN
Cytochrome P450 2C19 (Homo sapiens), sequence (P33261 whole entry, looked up): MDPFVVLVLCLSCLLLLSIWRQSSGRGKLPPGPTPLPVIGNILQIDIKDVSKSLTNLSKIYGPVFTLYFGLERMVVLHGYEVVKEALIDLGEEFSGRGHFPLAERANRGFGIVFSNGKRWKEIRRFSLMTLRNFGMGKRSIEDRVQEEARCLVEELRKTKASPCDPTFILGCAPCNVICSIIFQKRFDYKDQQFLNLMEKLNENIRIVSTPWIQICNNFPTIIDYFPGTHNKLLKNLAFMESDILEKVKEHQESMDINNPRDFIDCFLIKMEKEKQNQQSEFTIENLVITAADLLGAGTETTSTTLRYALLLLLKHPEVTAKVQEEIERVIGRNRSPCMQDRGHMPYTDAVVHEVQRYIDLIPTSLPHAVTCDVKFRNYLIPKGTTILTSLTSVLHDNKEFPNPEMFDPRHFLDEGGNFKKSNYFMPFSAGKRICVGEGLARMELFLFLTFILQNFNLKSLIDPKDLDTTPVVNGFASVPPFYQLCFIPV
Glucocorticoid receptor (Homo sapiens), sequence (P04150 whole entry, looked up, the tested form may be a part): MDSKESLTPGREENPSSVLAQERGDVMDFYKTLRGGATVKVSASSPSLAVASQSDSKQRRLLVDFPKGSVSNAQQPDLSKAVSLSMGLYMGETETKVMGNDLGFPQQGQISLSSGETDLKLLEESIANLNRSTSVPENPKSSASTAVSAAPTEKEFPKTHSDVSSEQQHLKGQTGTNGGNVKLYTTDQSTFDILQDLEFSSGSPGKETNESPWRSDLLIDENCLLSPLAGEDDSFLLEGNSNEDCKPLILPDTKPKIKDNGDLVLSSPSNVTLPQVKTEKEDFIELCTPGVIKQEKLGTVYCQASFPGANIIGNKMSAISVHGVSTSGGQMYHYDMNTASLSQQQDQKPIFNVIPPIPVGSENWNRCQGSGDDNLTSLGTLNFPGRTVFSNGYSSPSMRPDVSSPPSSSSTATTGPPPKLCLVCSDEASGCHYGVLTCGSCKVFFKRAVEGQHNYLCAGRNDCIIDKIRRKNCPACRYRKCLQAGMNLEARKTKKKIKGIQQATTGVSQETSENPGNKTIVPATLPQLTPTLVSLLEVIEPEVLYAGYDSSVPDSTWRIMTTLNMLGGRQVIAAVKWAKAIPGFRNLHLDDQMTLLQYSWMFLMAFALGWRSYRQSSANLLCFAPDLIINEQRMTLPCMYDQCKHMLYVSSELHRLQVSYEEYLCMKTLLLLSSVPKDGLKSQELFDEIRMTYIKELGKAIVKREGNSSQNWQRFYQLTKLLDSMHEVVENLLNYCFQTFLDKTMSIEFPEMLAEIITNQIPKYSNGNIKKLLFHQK
Cytochrome P450 1A2 (Homo sapiens), sequence (P05177 whole entry, looked up): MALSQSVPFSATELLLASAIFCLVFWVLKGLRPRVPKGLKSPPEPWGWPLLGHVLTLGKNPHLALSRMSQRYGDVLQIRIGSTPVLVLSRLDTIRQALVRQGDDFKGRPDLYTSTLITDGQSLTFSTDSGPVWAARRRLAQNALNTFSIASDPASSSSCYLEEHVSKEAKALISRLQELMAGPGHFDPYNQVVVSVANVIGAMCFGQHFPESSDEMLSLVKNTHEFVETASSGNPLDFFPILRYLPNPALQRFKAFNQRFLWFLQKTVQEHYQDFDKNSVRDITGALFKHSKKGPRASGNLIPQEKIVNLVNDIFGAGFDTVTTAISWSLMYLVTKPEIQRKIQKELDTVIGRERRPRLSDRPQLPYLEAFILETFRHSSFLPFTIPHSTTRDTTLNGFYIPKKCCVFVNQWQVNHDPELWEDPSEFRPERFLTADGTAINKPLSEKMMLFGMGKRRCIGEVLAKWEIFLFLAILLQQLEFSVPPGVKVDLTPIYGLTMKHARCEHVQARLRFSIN
Cytochrome P450 2D6 (Homo sapiens), sequence (P10635 whole entry, looked up): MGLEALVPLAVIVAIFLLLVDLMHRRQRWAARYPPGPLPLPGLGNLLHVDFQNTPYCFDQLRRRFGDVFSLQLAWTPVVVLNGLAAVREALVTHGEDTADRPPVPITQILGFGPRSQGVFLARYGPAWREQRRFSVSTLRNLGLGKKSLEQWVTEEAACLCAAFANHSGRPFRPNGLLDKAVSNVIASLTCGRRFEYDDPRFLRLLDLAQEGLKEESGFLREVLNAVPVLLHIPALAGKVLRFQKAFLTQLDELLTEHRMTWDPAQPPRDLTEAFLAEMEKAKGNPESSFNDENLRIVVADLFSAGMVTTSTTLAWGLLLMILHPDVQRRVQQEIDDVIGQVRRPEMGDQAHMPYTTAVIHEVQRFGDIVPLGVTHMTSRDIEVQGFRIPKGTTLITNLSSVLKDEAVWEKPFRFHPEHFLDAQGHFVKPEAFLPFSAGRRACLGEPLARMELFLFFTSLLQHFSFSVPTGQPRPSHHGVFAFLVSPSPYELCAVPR
3',5'-cyclic-AMP phosphodiesterase 4B (Homo sapiens), sequence (Q07343 whole entry, looked up): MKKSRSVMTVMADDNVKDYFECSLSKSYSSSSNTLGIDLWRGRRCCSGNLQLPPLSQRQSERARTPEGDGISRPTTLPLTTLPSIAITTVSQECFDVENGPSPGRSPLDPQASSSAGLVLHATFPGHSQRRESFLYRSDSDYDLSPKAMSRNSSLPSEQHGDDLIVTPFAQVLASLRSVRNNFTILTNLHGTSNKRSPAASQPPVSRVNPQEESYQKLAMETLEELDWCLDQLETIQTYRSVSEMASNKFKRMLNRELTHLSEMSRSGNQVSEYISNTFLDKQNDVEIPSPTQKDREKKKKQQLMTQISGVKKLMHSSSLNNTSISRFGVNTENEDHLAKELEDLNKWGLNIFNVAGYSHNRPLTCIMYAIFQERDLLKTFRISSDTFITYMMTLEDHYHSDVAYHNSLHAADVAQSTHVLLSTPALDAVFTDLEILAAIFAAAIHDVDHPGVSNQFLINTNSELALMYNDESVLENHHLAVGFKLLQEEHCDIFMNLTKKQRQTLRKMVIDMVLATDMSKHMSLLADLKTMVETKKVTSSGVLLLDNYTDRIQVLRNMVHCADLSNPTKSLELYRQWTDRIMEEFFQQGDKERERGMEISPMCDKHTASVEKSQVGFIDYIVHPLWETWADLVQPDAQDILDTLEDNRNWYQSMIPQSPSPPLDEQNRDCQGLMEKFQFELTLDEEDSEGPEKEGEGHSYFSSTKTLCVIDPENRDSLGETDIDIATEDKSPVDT
Pyruvate kinase (Leishmania mexicana), sequence (Q27686 2-499 E452W): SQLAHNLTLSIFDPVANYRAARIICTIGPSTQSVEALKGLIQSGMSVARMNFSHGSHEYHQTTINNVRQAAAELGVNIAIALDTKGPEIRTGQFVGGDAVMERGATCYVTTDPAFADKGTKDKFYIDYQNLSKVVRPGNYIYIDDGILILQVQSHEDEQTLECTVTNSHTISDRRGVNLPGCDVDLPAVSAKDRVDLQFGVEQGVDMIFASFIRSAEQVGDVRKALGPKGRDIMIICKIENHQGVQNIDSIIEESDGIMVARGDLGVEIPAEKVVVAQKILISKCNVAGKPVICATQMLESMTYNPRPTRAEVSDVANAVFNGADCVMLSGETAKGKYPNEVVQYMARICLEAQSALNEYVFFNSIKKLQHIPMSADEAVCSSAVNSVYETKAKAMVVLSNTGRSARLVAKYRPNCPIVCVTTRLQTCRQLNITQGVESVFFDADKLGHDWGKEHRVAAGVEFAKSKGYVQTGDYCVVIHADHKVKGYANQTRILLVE
Alpha-galactosidase A (Homo sapiens), sequence (P06280 whole entry, looked up): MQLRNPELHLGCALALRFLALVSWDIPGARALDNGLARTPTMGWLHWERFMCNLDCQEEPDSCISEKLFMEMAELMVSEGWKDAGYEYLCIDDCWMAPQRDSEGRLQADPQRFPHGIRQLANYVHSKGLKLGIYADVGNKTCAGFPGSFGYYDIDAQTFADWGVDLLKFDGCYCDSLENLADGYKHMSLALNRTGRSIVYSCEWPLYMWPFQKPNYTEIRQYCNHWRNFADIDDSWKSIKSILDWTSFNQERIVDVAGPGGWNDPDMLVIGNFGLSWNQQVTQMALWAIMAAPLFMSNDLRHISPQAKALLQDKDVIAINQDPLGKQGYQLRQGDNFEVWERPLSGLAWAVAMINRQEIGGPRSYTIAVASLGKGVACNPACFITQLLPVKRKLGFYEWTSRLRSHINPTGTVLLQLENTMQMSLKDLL

NC[C@H](CS(=O)(=O)O)c1ccc(Cl)cc1
inactive: Potency [1] | Potency [2] > 46 µM | activity change, negative = inhibition ([3]; at 57.5 µM (top of the series)) 3.36% | Potency [4] | Potency [5] | Potency [6]
12%: max response ([3]; measured here: lipid channel max response)
7.7%: max response ([3]; measured here: cell count channel max response)

O=C1NCN(c2ccccc2)C12CCN(C[C@H]1COc3ccccc3O1)CC2
inactive and 7.94 µM (active): Potency [12]
inactive: outcome [7] | activity change, negative = inhibition ([8]; at 38 µM (top of the series)) 1.71% | outcome [9] | Potency [10] | outcome [13] | outcome [14] | outcome [15] | outcome [16] | outcome [17] | outcome [18] | Potency [4] | Potency [5] | Potency [6]
active: Potency [1] 12.6 µM | Potency [11] 126 nM and 63.1 nM

CC(C)(Cc1c[nH]c2ccc(Cl)cc12)NCCOc1ccccc1OCC1CC1
inactive: Potency [2] > 46 µM | Potency [19] > 46 µM | Potency [4] | Potency [5] | Potency [6]

CN1CCN(C(=O)O[C@@H]2c3nccnc3C(=O)N2c2ccc(Cl)cn2)CC1
inactive: outcome [7] | Potency [1] | activity change, negative = inhibition ([8]; at 38 µM (top of the series)) -27.2% | Potency [11] | Potency [12] | Potency [4] | Potency [5] | Potency [6]

CN(C(=O)Cc1ccc(Cl)c(Cl)c1)[C@H](CN1CCCC1)c1cccc(N=C=S)c1
inactive: Potency [2] > 46 µM | Potency [19] > 46 µM | Potency [10] | Potency [4] | Potency [5] | Potency [6]

CCCCCCCCCOc1ccc2[nH]cc(CCN)c2c1
active: Potency [1] 0.0398 µM
inactive: Potency [2] > 46 µM | Potency [19] > 46 µM | Potency [10] | Potency [4] | Potency [5] | Potency [6]

CN[C@@H]1C[C@H](c2ccc(Cl)c(Cl)c2)c2ccccc21
inactive: Potency [2] > 46 µM | Potency [19] > 46 µM | Potency [4] | Potency [5] | Potency [6]

CCC[C@@H]1CC2=CC(=O)CC[C@]2(C)[C@@H]2CC[C@@]3(C)[C@H](CC[C@]3(O)CCC(=O)O)[C@H]12
inactive: Potency [1] | Potency [2] > 46 µM | Potency [19] > 46 µM | outcome [9] | Potency [10] | Potency [20] | Potency [4] | Potency [5] | Potency [6]

O=C1CC[C@@]2(O)[C@H]3Cc4ccc(O)c5c4[C@@]2(CCN3CC2CC2)[C@@H]1O5
inactive: outcome [7] | activity change, negative = inhibition ([8]; at 38 µM (top of the series)) 8.31% | outcome [13] | outcome [15] | outcome [16] | outcome [17] | outcome [18] | Potency [20] | Potency [4] | Potency [5] | Potency [6]

CN1CCN(C(=O)OC2c3nccnc3C(=O)N2c2ccc(Cl)cn2)CC1 (centres undefined)
inactive: outcome [7] | activity change, negative = inhibition ([8]; at 17.2 µM (top of the series)) 3% | Potency [5] | Potency [6]
